# Laboratory results: PubChem BioAssay (NCI)
# The panel holds about 83,000 compounds, 20% with a hit somewhere; the sample as a whole holds those more often.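 For each line, cells grew in 96-well plates with the test compound present at a single concentration for 48 hours.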 A number with no mark means an inactive call. The source made the active and inactive calls. How the source made its calls: active means growth percent below 10; inactive means the rest.
# Legend:
# Experiment in all cases: NCI-60 one-dose screen, 48 h (100 = growth as untreated, 0 = no growth, -100 = all killed)
# Conditions in all cases: 10 µM unless noted
# SK-MEL-2 melanoma = system: SK-MEL-2 melanoma
# EKVX NSCLC = system: EKVX NSCLC
# SN12C renal = system: SN12C renal
# UO-31 renal = system: UO-31 renal
# TK-10 renal = system: TK-10 renal
# ACHN renal = system: ACHN renal
# CAKI-1 renal = system: CAKI-1 renal
# A498 renal = system: A498 renal
# CCRF-CEM leukemia = system: CCRF-CEM leukemia
# MOLT-4 leukemia = system: MOLT-4 leukemia
Compound,growth (SK-MEL-2 melanoma),growth (EKVX NSCLC),growth (SN12C renal),growth (UO-31 renal),growth (TK-10 renal),growth (ACHN renal),growth (CAKI-1 renal),growth (A498 renal),growth (CCRF-CEM leukemia),growth (MOLT-4 leukemia)
COc1cc(/C=N/NC(=O)c2ccc3nc(-c4ccc(Cl)cc4)[nH]c3c2)cc(OC)c1OC,83.6%,95.8%,68.5%,88.3%,77.4%,67.4%,76%,-1.95% (active),36.6%,41.6%
CCOC(=O)/C(=C/c1ccc([N+](=O)[O-])cc1)C(=O)c1ccccc1,53.9%,103%,79.3%,-14.3% (active),20.7%,-7.93% (active),81.6%,83.5%,6.25% (active),4.35% (active)
CN1CCN(c2ccc(Nc3ncc4[nH]c(=O)n(Cc5ccccc5N)c4n3)cc2)CC1,104%,102%,86.5%,62.5%,86.4%,89.9%,66.4%,66.4%,96.4%,93.4%
COc1ccc(C2=NN(C=O)C(c3ccc(Oc4nc5c(c(=O)n(C)c(=O)n5C)n4C)c(OC)c3)C2)cc1 (stereo not given),100%,91.8%,53.8%,74%,104%,84.8%,75.2%,85.5%,80.5%,66.7%
O=C1c2cccnc2C(=O)c2c1c(C(=O)OCCCN1CCOCC1)c1ccccn21,-57.5% (active),19.6%,-19.3% (active),-42.6% (active),21.9%,-37.3% (active),-11.4% (active),-20.2% (active),-5.87% (active),0.0972% (active)
CN1CCN(Cc2ccc(NC(=O)c3cc(C#Cc4cnc(N)c5ncccc45)n(C)n3)cc2C(F)(F)F)CC1,101%,105%,76.8%,64%,147%,47.2%,105%,83.2%,4.79% (active),80.9%
COc1ccc(C2=C/C(=C\c3ccccc3O)C(=O)N2Cc2ccccc2)cc1,51.4%,82.1%,95.8%,68.4%,85.3%,93.4%,93.2%,98.3%,73.4%,66.8%
COC(=O)c1ccc(-n2cc(CCCOS(=O)(=O)c3ccc(F)cc3)nn2)cc1,101%,101%,100%,88.2%,102%,101%,90.6%,84.4%,96.8%,95.7%
Cc1cc(=O)oc2cc(Oc3nc(-c4ccccc4)cn4c(-c5ccccc5)cnc34)ccc12,51.9%,66.8%,67.6%,40.8%,80.5%,48.6%,85.2%,9.88% (active),77.6%,58.5%
COc1cc2c(c(OC)c1OC)CCC(c1cccc(NC(=O)c3cccc(Cl)c3)c1)O2 (stereo not given),95.7%,85.9%,92%,64.2%,90.2%,90.7%,97.9%,63.9%,78.2%,57.9%
CNC(=O)c1cc(Oc2cccc3nc(NC(=O)Nc4ccc(F)cc4F)ccc23)ccn1,71%,-0.932% (active),10.6%,10.4%,-37.7% (active),33.6%,72.7%,68.1%,49.7%,53.6%
COC(=O)[C@H](C)NC(=O)[C@@H]1CCCN1C(=O)CNC(=O)[C@H](C)N,113%,89.6%,105%,91.2%,95.5%,108%,88.4%,93.2%,115%,102%
CN(Cc1ccccc1)c1nc(Cl)c(C2CC(c3ccc(Cl)cc3)=NN2c2cc(Cl)cc(Cl)c2)s1 (stereo not given),104%,94.4%,106%,96.9%,117%,102%,84.4%,111%,95.1%,110%
CSc1nc(CC(C)C)c(C#N)c(=O)n1C,85.8%,64.3%,29.1%,38.9%,34.2%,55.6%,56.8%,47%,49.2%,46.1%
CCN1CCN(c2nc(NNC(=O)c3ccc(OC)cc3)nc(N3CCN(C(c4ccccc4)c4ccccc4)CC3)n2)CC1,78%,82.6%,45.7%,61.2%,49.5%,34%,24%,60.1%,43.8%,16.3%
